Compound activity: PubChem, several laboratories
Most compounds without a hit are left out; they make up all but 6.6% or so of the library.
BoNT A protease: inhibitors of Botulinum neurotoxin A light chain protease; multiplex microsphere protease substrate cleavage, flow cytometry; inhibition, % at 10 µM; 0.17% of 360,000 active; AID 588499
Anthrax LF prot: blocks Bacillus anthracis lethal factor protease. P15917. multiplex microsphere protease cleavage assay, LF. inhibition, % at 10 µM. 0.12% of 360,000 active. AID 588501
GDH-TPI inh: counter-screen for M. tuberculosis FBA inhibitors: GDH-TPI coupled enzymes | 1.2% of 360,000 active | GDH-TPI coupled enzyme counterscreen, NADH absorbance | AID 588335 | inhibition, % at 4.8 µM; in the data active means inhibition above about 30%
Mtb FBA inh: Mtb fructose-bisphosphate aldolase inhibition. 2.3% of 360,000 active. purified M. tuberculosis FBA, fluorescence read-out. P9WQA3. inhibition, % at 1 µM. AID 588726; in the data active means inhibition above about 27%
Target sequence (P9WQA3 whole entry, looked up): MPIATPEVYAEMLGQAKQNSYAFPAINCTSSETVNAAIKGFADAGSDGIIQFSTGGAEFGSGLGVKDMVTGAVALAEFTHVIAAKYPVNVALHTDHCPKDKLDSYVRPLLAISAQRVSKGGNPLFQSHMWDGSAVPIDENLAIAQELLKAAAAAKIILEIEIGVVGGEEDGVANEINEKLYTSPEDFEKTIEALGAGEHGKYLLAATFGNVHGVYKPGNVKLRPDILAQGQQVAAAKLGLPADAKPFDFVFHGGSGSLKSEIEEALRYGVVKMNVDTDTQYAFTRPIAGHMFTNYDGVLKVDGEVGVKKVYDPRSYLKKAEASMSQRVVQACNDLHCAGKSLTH
Autofluor counter: flagged as autofluorescent in microsphere protease counterscreen. fluorescence intensity (no concentration beside the values). 3.1% of 360,000 active. compound autofluorescence counterscreen, microsphere flow cytometry; active compounds read high. AID 624483; in the data active means fluorescence intensity above about 16000
BoNT F protease: inhibitors of Botulinum neurotoxin F light chain protease | Multiplex microsphere protease cleavage assay, flow cytometry | inhibition, % at 10 µM | 0.22% of 360,000 active | AID 588497; in the data active means inhibition above about 35%, passing the limit was not always enough
BoNTA LC inh 2: inhibitors of botulinum neurotoxin A light chain protease; AID 602325; 10% of 150 active; multiplex microsphere protease cleavage assay, flow cytometry; inhibition, % at 10 µM; shares compounds with BoNT A protease; in the data active means inhibition above about 24%
LF protease CP2: blocks anthrax lethal factor protease; shares compounds with BoNT A protease; multiplex microsphere protease cleavage assay; inhibition, % at 10 µM; 7% of 150 active; AID 602327; in the data active means inhibition above about 25%
BoNT-F LC CP2: BoNT/F light chain protease inhibition; shares compounds with BoNT A protease; multiplex microsphere protease cleavage assay, flow cytometry; inhibition, % at 10 µM; 7% of 150 active; in the data active means inhibition above about 25%
A number is an active result. Unless noted, no stated cut-off is given here; in the data, active means inhibition above about 30%; inconclusive means no clear call, values can overlap the other calls; inactive means below that.

How did O=C(C[n+]1ccc(C(=O)c2ccccc2)cc1)Nc1ccccc1OC(F)F do in these assays?
BoNT A protease: 54.9; Anthrax LF prot: 64.5; GDH-TPI inh: inactive; Mtb FBA inh: inactive; Autofluor counter: inactive; BoNT F protease: inactive; BoNTA LC inh 2: inactive; LF protease CP2: inactive; BoNT-F LC CP2: inactive

What do the screens show for `COc1cccc(N2CCN(C(=O)/C=C/c3ccco3)CC2)c1`?
BoNT A protease: inactive; Anthrax LF prot: inactive; GDH-TPI inh: inactive; Mtb FBA inh: inactive; Autofluor counter: inactive; BoNT F protease: inactive

Results for C[C@@H]1CN([C@H](C)CO)C(=O)CCCn2cc(nn2)CO[C@H]1CN(C)C(=O)c1ccccc1 ?
BoNT A protease: inactive; Anthrax LF prot: inactive; Mtb FBA inh: inactive; Autofluor counter: inactive; BoNT F protease: inactive

Results for Cc1ccc(S(=O)(=O)N2CC(O)C[C@H]2C(=O)OCC(=O)N2CCN(c3ccc(F)cc3)CC2)cc1C (some centres not stated) ?
BoNT A protease: 98.9; Anthrax LF prot: 97.4; GDH-TPI inh: inactive; Mtb FBA inh: inactive; Autofluor counter: inactive; BoNT F protease: 97.2; BoNTA LC inh 2: inactive; LF protease CP2: inactive; BoNT-F LC CP2: inactive

Results for Cc1ccc(-c2nc3cc(C)c(Br)c(C)n3c2Cc2cccc(Cl)c2)cc1 ?
BoNT A protease: inactive; Anthrax LF prot: inactive; Autofluor counter: inactive; BoNT F protease: inactive; BoNTA LC inh 2: 26.4; LF protease CP2: inactive; BoNT-F LC CP2: inactive

What do the screens show for `C=C(C(=O)c1ccccc1)C(CC(=O)c1ccccc1)c1ccccc1` (configuration not stated)?
BoNT A protease: inactive; Anthrax LF prot: inactive; GDH-TPI inh: inactive; Mtb FBA inh: inactive; Autofluor counter: inactive; BoNT F protease: inactive

How did O=C(Cc1ccc(Cl)cc1)NNC(=O)C1CC=CCC1C(=O)O (configuration not stated) do in these assays?
BoNT A protease: inactive; Anthrax LF prot: inactive; GDH-TPI inh: inactive; Mtb FBA inh: inactive; Autofluor counter: inactive; BoNT F protease: inactive

What do the screens show for `CC1CCN(c2ccc3c(c2)S(=O)(=O)c2cccc(C(=O)NCc4ccc(F)cc4)c2C3=O)CC1`?
BoNT A protease: inactive; Anthrax LF prot: inactive; GDH-TPI inh: inactive; Mtb FBA inh: inactive; Autofluor counter: inactive; BoNT F protease: inactive; BoNTA LC inh 2: inactive; LF protease CP2: inactive; BoNT-F LC CP2: inactive

How did Cc1nc2ccc(NC(=O)[C@@H](NC(=O)c3c(F)cccc3F)C(C)C)cc2s1 do in these assays?
BoNT A protease: inactive; Anthrax LF prot: 39.8; GDH-TPI inh: inactive; Mtb FBA inh: inactive; Autofluor counter: inactive; BoNT F protease: inactive; BoNTA LC inh 2: inactive; LF protease CP2: inactive; BoNT-F LC CP2: 29.9

How did O=C(NCc1cc(C(F)(F)F)ccc1Cl)c1cccc2c1C(=O)c1ccc(N3CCC(Cc4ccccc4)CC3)cc1S2(=O)=O do in these assays?
BoNT A protease: inactive; Anthrax LF prot: inactive; GDH-TPI inh: inactive; Mtb FBA inh: inactive; Autofluor counter: inactive; BoNT F protease: inactive; BoNTA LC inh 2: inactive; LF protease CP2: inactive; BoNT-F LC CP2: inactive

How did COc1ccccc1N1CCN(c2ccc3c(c2)S(=O)(=O)c2cccc(C(=O)NCC4CC4)c2C3=O)CC1 do in these assays?
BoNT A protease: inactive; Anthrax LF prot: inactive; GDH-TPI inh: inactive; Mtb FBA inh: inactive; Autofluor counter: inactive; BoNT F protease: inactive; BoNTA LC inh 2: inactive; LF protease CP2: inactive; BoNT-F LC CP2: inactive

Results for CN1CCN(c2oc(-c3ccccc3)nc2S(=O)(=O)c2ccc(Br)cc2)CC1 ?
BoNT A protease: inactive; Anthrax LF prot: inactive; GDH-TPI inh: inactive; Mtb FBA inh: inactive; Autofluor counter: inactive; BoNT F protease: inactive

How did CC(C)(O)[C@H](O)COc1c2ccoc2cc2oc(=O)ccc12 do in these assays?
BoNT A protease: inactive; Anthrax LF prot: inactive; GDH-TPI inh: inactive; Mtb FBA inh: inactive; Autofluor counter: inactive; BoNT F protease: inactive

Results for Cc1cc2nc(-c3ccccc3)c(Cc3cccc(Cl)c3)n2c(C)c1Br ?
BoNT A protease: inactive; Anthrax LF prot: inactive; Autofluor counter: inactive; BoNT F protease: inactive; BoNTA LC inh 2: inactive; LF protease CP2: inactive; BoNT-F LC CP2: inactive

Results for Cc1cc(=O)oc2cc(OCC(=O)c3ccccc3)ccc12 ?
BoNT A protease: inactive; Anthrax LF prot: inactive; GDH-TPI inh: inactive; Mtb FBA inh: inactive; Autofluor counter: inactive; BoNT F protease: inconclusive

Results for CN(Cc1ccccc1)C1(CNC(=O)CCC(F)(F)F)Cc2ccccc2C1 ?
BoNT A protease: inactive; Anthrax LF prot: inactive; GDH-TPI inh: inactive; Mtb FBA inh: inactive; Autofluor counter: inactive; BoNT F protease: inconclusive

Results for Cc1cc2nc(-c3ccc(F)cc3)c(Cc3cccc(Cl)c3)n2c(C)c1Br ?
BoNT A protease: inactive; Anthrax LF prot: inactive; Autofluor counter: inactive; BoNT F protease: inactive; BoNTA LC inh 2: inactive; LF protease CP2: inactive; BoNT-F LC CP2: inactive

How did Fc1ccc(-c2cc(C(F)(F)F)nc(-n3cccn3)n2)cc1 do in these assays?
BoNT A protease: inactive; Anthrax LF prot: inactive; GDH-TPI inh: inactive; Mtb FBA inh: inactive; Autofluor counter: inactive; BoNT F protease: inactive

What do the screens show for `Cc1ccc(S(=O)(=O)N[C@H](C(=O)NCC2CCC(C(=O)O)CC2)C(C)C)cc1` (some centres not stated)?
BoNT A protease: inactive; Anthrax LF prot: inactive; GDH-TPI inh: inactive; Mtb FBA inh: inactive; Autofluor counter: inactive; BoNT F protease: inactive

How did CCCCNc1c(-c2ccc(-c3ccc(C(C)=O)cc3)c(OC)c2)nc2cc(C)ccn12 do in these assays?
BoNT A protease: inactive; Anthrax LF prot: inactive; GDH-TPI inh: inactive; Mtb FBA inh: inactive; Autofluor counter: inactive; BoNT F protease: inactive

Results for CCN(CC)c1ccc(C=Nc2cccc(S(=O)(=O)N3CCOCC3)c2)c(O)c1 ?
BoNT A protease: 51.0; Anthrax LF prot: 45.5; GDH-TPI inh: 61.4; Mtb FBA inh: inactive; Autofluor counter: inactive; BoNT F protease: inactive; BoNTA LC inh 2: inactive; LF protease CP2: inactive; BoNT-F LC CP2: inactive

Results for O=C(OCC(=O)N1CCc2ccccc21)[C@@H]1CC(O)CN1S(=O)(=O)c1ccccc1[N+](=O)[O-] (some centres not stated) ?
BoNT A protease: inactive; Anthrax LF prot: inactive; GDH-TPI inh: inactive; Mtb FBA inh: inactive; Autofluor counter: inconclusive; BoNT F protease: inconclusive

How did CC1CCN(c2ccc3c(c2)S(=O)(=O)c2cccc(C(=O)NC4CCCCC4)c2C3=O)CC1 do in these assays?
BoNT A protease: inactive; Anthrax LF prot: inactive; GDH-TPI inh: inactive; Mtb FBA inh: inactive; Autofluor counter: inactive; BoNT F protease: inactive; BoNTA LC inh 2: inactive; LF protease CP2: inactive; BoNT-F LC CP2: inactive
